S2 tox = cell viability loss in ATXN counter-screen; S2 cells (HEK-293 line with an ATXN2-luciferase reporter) viability, CellTiter-Fluor protease fluorescence, 24 h; Potency, µM (titrated, usually from 56.7 µM), most hits filed as cytotoxic; 400,000 compounds, 0.49% hits; AID 651635; also: nearly all actives have a fitted effect of over 40% in size
SW480 rereplic = induces DNA re-replication in SW480 colon adenocarcinoma cells | AID 624297 | SW480 DNA re-replication, Hoechst DNA content imaging, 48 h | Potency, µM (doses to about 46.1 µM), most hits filed as activators | 340,000 compounds, 1.8% hits; also: nearly all actives have a fitted effect of over 55% in size
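SW480 cells exposed to compounds for 48 hr at 37 C, 5% CO2, then Hoechst-stained 40 min. Nuclear DNA content imaged by fluorescence scanning (405 nm excitation, 500-530 nm emission); re-replication scored as increased high-intensity nuclei.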
ATXN2 expr inh = ATXN2 expression inhibition. HEK-293 ATXN2-luciferase reporter, luminescence, 24 h. Potency, µM (titrated, usually from 57 µM), most hits filed as inhibitors. AID 1745845. 360,000 compounds, 0.72% hits; also: nearly all actives have a fitted effect of over 55% in size
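ATXN2-luciferase reporter cells (luciferase flanked by upstream and downstream ATXN2 gene portions) were treated 24 h at 37 °C with compounds at up to 57 uM. SteadyGlo luminescence gave expression; GF-AFC fluorescence gave viability.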
IL1B secr inh = inhibitors of inflammasome signaling (IL-1 beta secretion); THP-1 LPS/ATP IL-1B secretion, AlphaLISA, 16 h; hits give low values; activity change, % at 57.5 µM; 360,000 compounds, 4.7% hits; in the data active = activity change below about -50%; inconclusive = mostly about -30% to -49%
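Secreted IL-1B measured by AlphaLISA bead assay after 16 h compound exposure of THP-1 cells; compounds (final up to 57.5 uM) added 1 h before LPS (250 ng/mL) and ATP (1.25 mM) stimulation; lower signal means less secretion.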
PINK1 modulator = modulators of PINK1 expression; AID 624263; Potency, µM (doses to about 76.6 µM), hits mostly activators; 410,000 compounds, 0.2% hits; PINK1 immunofluorescence, high-content cytometry, 24 h; active = well fitted activation curve with a large enough effect; inconclusive = small, poorly fitted or top-dose-only effect; cell line not stated here; also: nearly all actives have a fitted effect of over 65% in size
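Decision-based qHTS: stable cells, 24 h exposure to five compound concentrations, CCCP as control. Fixed cells stained for PINK1 plus nuclear, mitochondrial and cell markers, cytometer read.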
MCF10A rerep = DNA re-replication induction in MCF 10a cells. MCF 10A DNA re-replication, Hoechst nuclear intensity, 48 h. Potency, µM (top dose mostly 46.1 µM), most hits filed as activators. 350,000 compounds, 2.9% hits; also: nearly all actives have a fitted effect of over 50% in size
Numbers stand for hits; n = inactive; u = inconclusive; x = not tested or not shown; [ ] = remark or other dose. In the library only some 7.1% were active in any assay of this set; here they are far more common. Unless noted, calls follow the shape of the dose curve; as a rule, active = well fitted curve in the direction sought with a large enough effect; inconclusive = small, poorly fitted or top-dose-only effect, or another doubt; inactive = no such curve, though single readings can be large; an effect the other way counts as inactive or inconclusive.

SMILES	S2 tox	SW480 rereplic	ATXN2 expr inh	IL1B secr inh	PINK1 modulator	MCF10A rerep
O=C(NCc1ccc2c(c1)CCN2C(=O)c1ccc(F)cc1)c1ccc(Br)o1	x	x	x	x	n	x
CN(C)CCCNc1oc(/C=C/c2ccc(F)cc2)nc1C#N	x	x	x	x	n	x
COc1ccc(NCc2n[nH]c(=O)c3ccccc23)cc1	n	n	n	n	n	u
NCCC1CN(C(=O)OCc2ccccc2)c2ccccc21 (stereo unspecified)	n	10.3µM	n	n	n	n
O=C(NCCN1CCOCC1)c1cnn2c(-c3ccccc3)cc(-c3ccccc3)nc12	n	n	n	-55.2	n	u
Fc1ccc2nc(C3CCCCN3Cc3nc(CC4CC4)no3)[nH]c2c1 (stereo unspecified)	n	n	n	-65	n	n
N#Cc1c(C(F)(F)F)cc(-c2cccs2)nc1SCC(=O)Nc1ccc(F)cc1	n	x	n	x	n	x
Cc1cccc(NC(=O)C(c2ccccc2)N2Cc3ccccc3C2=O)c1C (stereo unspecified)	x	x	x	x	n	x
O=C(CSc1ccncc1)Nc1ccc2ccccc2c1	n	n	n	n	n	n
COc1ccc(C)cc1NC(=O)c1ccccc1NS(=O)(=O)c1ccc(Cl)s1	n	n	x	u	u	21µM
CCOC(=O)/C=c1/s/c(=C/c2ccc3cc(OC)ccc3c2)c(=O)n1CC(=O)NCc1ccc2c(c1)OCO2	u	u	u	n	u	1.46µM
CCc1nnc(NC(=O)CSc2nc(-c3ccccc3)cc(-c3ccc(F)cc3)c2C#N)s1	n	10µM	u	n	n	4.1µM
Cc1ccccc1CN(C)CCS(=O)(=O)c1cc(Cl)ccc1Cl	n	18.4µM	n	u	n	9.2µM
COc1ccc(CN2CCN(Cc3cccc(Oc4ccccc4)c3)CC2)c(OC)c1OC	n	n	n	-89	u	n
COc1ccc2cc(C(=O)C3CCCN(Cc4cccc(C)n4)C3)ccc2c1 (stereo unspecified)	n	u	n	-109.3	n	u
CC(C)(C)C(c1nc2ccccc2[nH]1)n1c(-c2ccco2)nc2ccccc21 (stereo unspecified)	x	x	x	n	x	x
CC(C)(C)C(=O)Nc1ccc(NC(=O)c2ccco2)nc1	n	n	0.89µM	n	n	n
CC(C)CC1Nc2ncnc(N3CCN(c4ccccc4)CC3)c2N(Cc2ccccc2)C1=O (stereo unspecified)	u	u	n	n	n	n
CCO[C@H]1OC(C(=O)N2CCOCC2)=C[C@@H](c2cn(C(C)=O)c3ccccc23)[C@@H]1CCCO	n	u	n	n	n	n
Cc1cc(C(=O)NOCCO)c(Nc2ccc(I)cc2F)n(C)c1=O	x	x	n	x	x	x
CN1CCN(C(=O)CSc2nc(-c3ccncc3)ccc2C#N)CC1	u	n	n	-61	n	n
COc1ccc(NC(=O)/C(C#N)=C/c2c(C)nn(-c3ccc(F)cc3)c2Cl)cc1Cl	n	u	n	-55	u	u
COc1ccc(/C=c2\[nH]c(=O)/c(=C/c3ccc(OC)c(OC)c3)[nH]c2=O)cc1OC	x	x	x	x	n	x
COc1ccc(-c2cn3nc(SCC(=O)Nc4ccc(C)c(Cl)c4)ccc3n2)cc1	n	x	n	x	n	x
CC[n+]1c(/C=C/N(C)c2ccccc2)n(-c2ccccc2)c2ccc(-c3nc4ccccc4s3)cc21	13µM	16µM	4.7µM	-102	n	u
SMILES	S2 tox	SW480 rereplic	ATXN2 expr inh	IL1B secr inh	PINK1 modulator	MCF10A rerep
COc1ccc(NC(=O)CC2C(=O)N(Cc3ccccc3)C(=S)N2CCN2CCOCC2)cc1 (stereo unspecified)	n	n	n	n	n	n
CC1(C)Cc2c(C#N)c(N3CCN(C(=O)c4ccco4)CC3)nc(Cc3ccccc3)c2CO1	u	u	u	u	n	u
O=C(c1ccccc1F)N(Cc1cc2cc3c(cc2nc1N1CCOCC1)CCC3)CC1CCCO1 (stereo unspecified)	n	x	x	x	n	x
COc1ccc(S(=O)(=O)/N=C2\C=C(Nc3ccc(O)cc3)C(=O)c3ccccc32)cc1	6.31µM	16.4µM	3.16µM	-96.2	n	4.61µM
Cc1ccc2[nH]c(O)c(N=Nc3nc4ccccc4s3)c2c1	13µM	n	u	n	n	n
Cc1ccc(-n2ncc3c(N4CCC(C)CC4)ncnc32)cc1C	n	x	n	x	n	x
CCCNC(=S)Nc1ccc(Br)cc1	n	n	n	n	n	n
Cc1cc(O)c(C(=O)/C=C/c2ccc(Cl)cc2)c(=O)o1	x	n	n	u	n	u
CC(C)OC(=O)/C(C#N)=C/c1cn(Cc2ccccc2)c2ccccc12	n	n	n	n	n	u
COc1ccc(C(=O)NCC(=O)N/N=C/c2cccc(OC(=O)c3ccco3)c2)cc1OC	n	n	n	n	n	3.3µM
Cc1cccc(CNc2ccnc(-c3ccc(C(=O)N(C)C)cc3)n2)c1	x	x	x	x	n	x
COc1cc(OC)cc(C(=O)N(Cc2ccco2)Cc2cccs2)c1	x	x	x	x	n	x
O=C1CCCc2c1nc(-c1ccc([N+](=O)[O-])cc1)n2O	n	n	n	x	n	23.1µM
CCC(=O)N1CCN(c2cc3c(cc2F)c(=O)c(C(=O)O)cn3CC)CC1	n	n	n	n	n	n
Cc1cc(C(=O)OCC(=O)Nc2ccc(F)cc2F)c(C)o1	n	n	n	-55	n	n
CN1CCc2c(sc(NC(=O)C3CCCN3S(=O)(=O)c3ccc(Cl)s3)c2C(N)=O)C1 (stereo unspecified)	n	u	n	n	n	u
Cc1ccc(S(=O)(=O)CCC(=O)Nc2nnc(-c3ccc(F)cc3)o2)cc1	n	u	n	-59.5	n	u
NC(=O)CN1C(=O)C(O)(CC(=O)/C=C\C=C\c2ccccc2)c2ccccc21 (stereo unspecified)	n	n	n	-86	n	n
O=C1C(Cl)=C(Nc2ccc(F)cc2)C(=O)N1CCc1ccccc1	n	n	n	-147.6	n	n
Cc1ccc(-c2nnc(-c3ccccc3)c(-c3ccccc3)n2)cc1	n	n	n	n	n	n
O=C(CNc1cccc(C(F)(F)F)c1)N/N=C/c1cccc(Br)c1	n	n	n	n	n	21µM
O=C1COc2ccc(-c3csc(NCCc4ccccc4)n3)cc2N1	n	n	n	-76.4	n	n
COc1ccccc1-c1noc(-c2ccc(NC(C)C)c([N+](=O)[O-])c2)n1	n	x	n	x	n	x
COc1cc(/C=C(\C#N)c2nc3ccccc3s2)ccc1OCC(=O)Nc1ccccc1	x	u	u	n	n	6.51µM

Assay outcomes as filed in PubChem BioAssay.
